Potency data for six compounds are collected here from PubChem BioAssay (NCATS).

Records with an inconclusive call do not appear. Active and inactive are the calls of the source. Calls come from the whole dose curve; as a rule, active = well fitted inhibition curve with a large enough effect; inconclusive = small, poorly fitted or top-dose-only effect; inactive = flat fitted curve, though single readings scatter.

Experiment in all cases: qHTS profiling for inhibitors of Plasmodium falciparum proliferation (AID 504749); note: nearly all actives have a fitted effect of over 60% in size
Common to all, as to conditions: P. falciparum in erythrocytes, SYBR Green DNA, 72 h; series mostly up to 28.7 µM

The subject of one test is CP238. Put shortly:
(§1)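 P. falciparum-infected erythrocytes (0.3% parasitemia, 2.5% hematocrit final) were exposed to compounds for 72 h at 37 C in 5% CO2, then lysed with SYBR Green buffer overnight at room temperature; parasite DNA fluorescence was normalized to artemisinin and DMSO controls.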

The next test concerns CP247. Put shortly: as §1
The test system of a further test is CP250. Put shortly:
as §1

The next test has as its system CP252. The method, boiled down:
as §1

Another test has as its system CP256. The method, boiled down:
as §1

For a further test, the system named is CP260. Put shortly: as §1
A further test deals with CP262. Put shortly: as §1
The test system of another test is CP265. The method, boiled down:
as §1

The subject of a further test is CP266. Put shortly:
as §1

The subject of another test is CP268. The method, boiled down: as §1
In a further test the test system is CP269. The method, boiled down:
as §1

A further test concerns CP286. The method, boiled down: as §1
A further test concerns CP291. The method, boiled down: as §1
In the next test the test system is CP297. The method, boiled down: as §1
Another test relates to CP305. Put shortly:
as §1

The subject of the next test is CP315. The method, boiled down: as §1
For a further test, the system named is CP325. The method, boiled down:
as §1

Another test has as its system CP329. The method, boiled down:
as §1

A further test has as its system CP335. The method, boiled down:
as §1

Another test deals with DFO2036. The method, boiled down: as §1
Potency is the fitted concentration of half-maximal effect.

Turning to `CC1=C(C(=O)OC(C)C)C(c2cccc([N+](=O)[O-])c2)C(C(=O)OC2CN(C(c3ccccc3)c3ccccc3)C2)=C(N)N1` (stereo not given), the Potency in the test with CP238 is 8.91 µM (active); with CP247 it was 10 µM (active); in the test on CP250 it was 8.91 µM (active); in the test on CP252 it was 10 µM (active); with CP256, 4.47 µM (active); in the test on CP260, 6.31 µM (active). Moreover, the Potency in the test with CP262 is 12 µM (active); in the test with CP265, 7.94 µM (active); in the test with CP266 it was 9.53 µM (active); with CP268 it was 9.53 µM (active); in the test with CP269, 8.49 µM (active); in the test on CP286, 5.01 µM (active). Also, the Potency was 8.49 µM (active) in the test on CP291; 13.5 µM (active) in the test with CP297; 7.57 µM (active) in the test with CP305; 13.5 µM (active) in the test on CP315; 6.01 µM (active) in the test with CP325; 6.01 µM (active) in the test on CP329. For the same compound, the Potency is 4.78 µM (active) in the test with CP335 and 7.08 µM (active) in the test on DFO2036.
As for `COC1=CC(=O)C[C@@H](C)[C@]12Oc1c(Cl)c(OC)cc(OC)c1C2=O`, the Potency result in the test on CP238, in the test with CP247, in the test with CP250, with CP252, in the test with CP256 and in the test with CP260 was “inactive” in each case. Moreover, the Potency entry in the test with CP262, in the test with CP265, in the test on CP266, with CP268, with CP269 and with CP286 was “inactive” each time. For the same compound, the Potency entry in the test with CP291, in the test on CP297, in the test with CP305, with CP315, in the test with CP325 and with CP329 was “inactive” each time. Also, the Potency entry in the test with CP335 and with DFO2036 was “inactive” throughout.
As for `COc1ccc(C2C(=O)c3ccccc3C2=O)cc1`, the Potency result in the test with CP238, in the test with CP247, with CP250, in the test on CP252, with CP256 and with CP260 was “inactive” each time. In addition, the Potency result in the test with CP262, in the test with CP265, in the test on CP266, in the test with CP268, in the test with CP269 and with CP286 was “inactive” throughout. Moreover, the Potency entry in the test on CP291, with CP297, in the test on CP305, in the test with CP315, with CP325 and in the test on CP329 was “inactive” throughout. Further, the Potency result with CP335 and with DFO2036 was “inactive” throughout.
In the case of `CCCCN1CCCC1C(=O)Nc1c(C)cc(C)cc1C` (stereo not given), the Potency entry with CP238, in the test with CP247, in the test on CP250, in the test on CP252, in the test on CP256 and with CP260 was “inactive” each time. The Potency entry in the test with CP262, in the test on CP265, in the test with CP268, in the test with CP269, with CP286 and in the test with CP291 was “inactive” each time. Further, the Potency result in the test on CP305, in the test on CP315, with CP325, with CP329 and in the test with DFO2036 was “inactive” each time.
Regarding `Cc1c(C)n(Cc2ccccc2)c2ccc(C(=O)OCCN(C)C)cc12`, the Potency entry in the test on CP238, with CP247, in the test with CP250, with CP252, in the test with CP256 and in the test with CP260 was “inactive” throughout. The Potency entry with CP262, in the test on CP265, in the test on CP268, in the test with CP269, in the test on CP286 and in the test on CP291 was “inactive” throughout. Further, the Potency result in the test on CP297, with CP305, in the test with CP315, in the test with CP325, in the test on CP329 and in the test on CP335 was “inactive” throughout. Also, the Potency entry with DFO2036 is “inactive”.
As for `NC(CO)(CO)CO`, the Potency result in the test on CP238, with CP247, with CP250, with CP252, in the test with CP256 and in the test on CP260 was “inactive” in each case. Moreover, the Potency result in the test with CP262, with CP265, with CP266, in the test on CP268, in the test on CP269 and with CP286 was “inactive” in each case. The Potency entry with CP291, in the test with CP305, in the test on CP315, with CP325, in the test on CP329 and in the test on CP335 was “inactive” each time. The Potency result in the test on DFO2036 is “inactive”.
